About 13,000 (27%) of roughly 48,000 compounds showed an effect of 50% or more. The list shows a part of the results.
The compounds below were run on Wolbachia pipientis (assay: Anti-Wolbachia Cell-Based Screen). Conditions: 5 µM.
Type: functional
Parameters: scale not given: in the data most compounds retested in dose-response had high values
COc1ccc(N2CCCC3(C2)CN(c2ncccn2)CCO3)cc1 (stereo not given) was tested, and the “Percent Effect” value was 2.929%. With CN(CCc1ccccc1)C1CCCN(Cc2nccn2C)C1 (stereo not given) the “Percent Effect” value was -2.668%. With CN(C)CC1(O)CCN(C(=O)Cc2ccc3c(c2)CCCC3)C1 (stereo not given) the “Percent Effect” value was 97.61%. O=C(O)C(F)(F)F.c1cnc(N2C[C@@H]3COC[C@]3(COCC3CCCC3)C2)nc1 was tested, and the “Percent Effect” value was 99.14%. For CC(C)(C)C(O)CN1CCN(Cc2nccn2CC(F)(F)F)CC1 (stereo not given), the “Percent Effect” value was -1.053%. In the case of Cc1c(NC(C)C(C)C)cccc1C(=O)NCc1nnc(C)n1C (stereo not given), the “Percent Effect” value was 0.4576%. In the case of COc1c(CNC2CCN(C(=O)C3CC3)CC2)c(C(C)C)nn1C, the “Percent Effect” value was 2.531%. For CCC1CN(CC(=O)Nc2sccc2C#N)CCO1 (stereo not given), the “Percent Effect” value was -10.74%. With NC(=O)C1CCCN(C(=O)c2ccc(-n3ccnc3)cc2)C1 (stereo not given) the “Percent Effect” value was 0.2074%. O=C(Cc1ccco1)N1C[C@H]2CCC[C@@]2(COCc2cccnc2)C1 was tested, and the “Percent Effect” value was -4.256%. In the case of CCNC(=O)CCC(=O)Nc1ccc2nn(C(C)C)cc2c1, the “Percent Effect” value was 9.58%. CCN(CC1CCOC1)C(=O)NCc1nnc2n1CCC2 (stereo not given) was tested, and the “Percent Effect” value was 118.1%. With Cc1cc(C)nc(N2CCN(Cc3cc4n(n3)CCNC4)CC2)n1 the “Percent Effect” value was 3.043%. For CC(=O)Nc1cccc(CNC(=O)N(C)Cc2ccccc2)c1, the “Percent Effect” value was -8.333%. For CC(Oc1ccc(F)cc1F)C(=O)N1CCC2(CC1)CC(=O)N(C)C2 (stereo not given), the “Percent Effect” value was -15.1%. In the case of CCOCC(=O)NCC(C)(O)c1cc(C)oc1C (stereo not given), the “Percent Effect” value was 5.951%. For Cc1noc(NS(=O)(=O)c2ccc(Cl)s2)c1C, the “Percent Effect” value was -16.85%. For CCOc1ccc(C(=O)CCC(=O)NCc2cncn2CC)cc1C, the “Percent Effect” value was -8.028%. Cc1nc(C)c(C(=O)N2CCCC2(C)C(=O)NC2CCCC2)o1 (stereo not given) was tested, and the “Percent Effect” value was 148.2%. With CN(C)c1cc(N(C)Cc2cc(C(C)(C)C)n[nH]2)ncn1 the “Percent Effect” value was 2.487%. In the case of COc1ccc(C(=O)N2CCC(Oc3cccc(C)c3)(C(=O)O)CC2)o1, the “Percent Effect” value was -1.031%. For O=C(O)C(F)(F)F.O=C(O)C(F)(F)F.O=C(O)C(F)(F)F.c1cc(CN2CCOCC3(CCN(CC4CCOCC4)CC3)C2)ccn1, the “Percent Effect” value was -16.5%. With CCCN(CC1COc2ccccc2O1)C(=O)C1=NN(C)C(=O)CC1 (stereo not given) the “Percent Effect” value was -3.876%. With Cn1c(=O)[nH]c(=O)n2c(CC(=O)Nc3c(Cl)cccc3Cl)cnc12 the “Percent Effect” value was 100.8%. Cc1cncc(C(=O)NCC2COCc3c(C)nnn3C2)c1 (stereo not given) was tested, and the “Percent Effect” value was -1.908%. With Cc1cccc(COc2ccc(C(C)NC(=O)CNC(N)=O)cc2)c1 (stereo not given) the “Percent Effect” value was 98.3%. Cc1cccc(CNC2CC(=O)N(CCc3cccc(Cl)c3)C2)n1 (stereo not given) was tested, and the “Percent Effect” value was 115.9%. For CNCCNc1nccc(-c2cn(C)nc2C)n1, the “Percent Effect” value was 0.09563%. In the case of COc1ncc(CN2CCOC(C)(C(=O)N3CCOCC3)C2)cn1 (stereo not given), the “Percent Effect” value was 124.6%. For CCC(NC(N)=O)c1ccccc1OCC(=O)N1CCCC1 (stereo not given), the “Percent Effect” value was -5.34%. With Cc1nn(C)c(C)c1C(C)NC(=O)Nc1cccnc1N1CCCC1 (stereo not given) the “Percent Effect” value was 8.996%. In the case of Cc1cnc(CCNC(=O)NCCc2ccc(O)cc2)s1, the “Percent Effect” value was 116.1%. Cc1cc(C(=O)NC2(C#N)CCCC2)c(C)n1-c1cccnc1 was tested, and the “Percent Effect” value was -8.526%. For COc1cccc(OCC2CCCN(C(C)=O)C2)c1 (stereo not given), the “Percent Effect” value was -1.082%. For CN(C)CCN(C)c1nc(CCc2ccccc2)nc2c1cnn2C, the “Percent Effect” value was 4.899%.

From ChEMBL document CHEMBL3988442, “University of Dundee, Small-Polar-MMV Screening Library” (2021)
